This note sets out measurements from PubChem BioAssay AID1259336 (Sattelle Laboratory, UCL Respiratory, Division of Medicine, …, 2017).

A short description of the assay: anthelmintic activity against nematode growth – whole organism, log2 fold change (AID 1259336).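 Also: growth scored by imaging after five days at 20 °C.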 To be noted: C. elegans growth, anthelmintic screen; active compounds read low.

Values without a mark were called inactive. Rule as the data show it: active = log2 fold change growth below about -1.8; inactive = the rest.

In the case of `c1ccc(Oc2ccc(-c3cc(N4CCOCC4)n[nH]3)cc2)cc1`, the log2 fold change growth was 0.348. Consider `CN(C)CCNC(=O)N1CCCN(c2ncnc3cc(-c4ccccc4)sc23)CC1`, for which the log2 fold change growth was -0.255. With `CCOc1ccc(-c2nc(CNCCc3ccc(F)cc3)cs2)cc1`, the log2 fold change growth was 0.153. With `Cc1cc(C)n(-c2ccc(NC(=O)C3CCN(Cc4cnc(C)s4)CC3)cc2)n1`, the log2 fold change growth was 0.442. For the molecule `O=C(Nc1nc(-c2ccccn2)cs1)c1cncn1-c1ccccc1`, the log2 fold change growth is -0.307. Next, `N#Cc1nc(-c2ccccc2F)oc1NCCc1ccccc1`: -0.468.

In the case of `COc1ccccc1CNC(=O)c1cc(C2CC2)nc2c1cnn2C(C)C`, the log2 fold change growth is -0.297. Turning to `O=C(OCc1ccccc1)N1CCC(c2cc(-c3ccncc3)c(-c3ccc(F)cc3)[nH]2)CC1`, the log2 fold change growth was -0.374. Regarding `CCCCc1ccc(NC(=O)Nc2ccc(O[C@H]3CCCC[C@@H]3N(C)c3ccccc3)c(F)c2)cc1`, the log2 fold change growth is -0.0752. For `COc1cc2ncnc(NC3CCN(Cc4ccccc4)CC3)c2cc1OC`, the log2 fold change growth is -0.116.

Consider `Cc1cc(NCC(C)C)c2[nH]nc(-c3ccccc3)c2n1`, for which the log2 fold change growth was 0.0984.

For the molecule `CCCNC(=O)N1CCC2(CC1)CC(=O)c1cc(C)ccc1O2`, the log2 fold change growth was -0.181.

Take `COc1ccc(-c2cnc3cnc(-c4cccc(OC(C)C)c4)cn23)cc1`: the log2 fold change growth is -0.137. With `COc1ccc(-c2nnc3ccc(-c4cccc(C(C)C)c4)cn23)cc1OC`, the log2 fold change growth was -0.151.

Consider `Nc1nc(N)c2c3c(sc2n1)CN(Cc1ccccc1)CC3`, for which the log2 fold change growth is 0.456.
